# The list is not random: actives were taken first. Their share in the collection is about 4.7%.
# TRHR ag = TRH receptor (human) agonism; P34981; TRHR cells, calcium flux fluo-8, FDSS agonist mode; activation, % at 2 µM; 360,000 compounds, 0.18% hits; AID 493084; further: 0% is about no effect
# Target sequence (P34981 whole entry, looked up): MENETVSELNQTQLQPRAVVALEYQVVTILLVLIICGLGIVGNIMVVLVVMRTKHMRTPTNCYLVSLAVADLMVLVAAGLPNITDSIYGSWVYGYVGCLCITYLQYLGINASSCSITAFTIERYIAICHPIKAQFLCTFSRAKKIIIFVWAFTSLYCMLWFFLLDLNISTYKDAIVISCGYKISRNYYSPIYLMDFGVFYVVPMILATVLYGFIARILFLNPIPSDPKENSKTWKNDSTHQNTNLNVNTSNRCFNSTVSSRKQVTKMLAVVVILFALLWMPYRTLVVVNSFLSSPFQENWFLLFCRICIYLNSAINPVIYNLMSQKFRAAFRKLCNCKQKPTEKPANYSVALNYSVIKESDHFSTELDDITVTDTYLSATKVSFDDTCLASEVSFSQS
#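 Agonist-mode FDSS calcium read (Ex 480/Em 530, 1 s cycles) in 1536-well TRHR cells with fluo-8 dye, after 10-cycle baseline and 23 nL compound addition; TRH at EC20 (10 nM final) added afterwards for the enhancer phase.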
# D1 antagonist = blocks dopamine activation of the human D1 receptor | HEK293 TREx D1 cells, calcium flux, dopamine EC80; stronger effect = lower value | activity change, negative = inhibition, % at 10 µM | 360,000 compounds, 3.2% hits; in the data active means activity change below about -30%; further: on the % scale 0 is the no-effect control and ±100 the full control effect
#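 After overnight tetracycline induction at 30 C, force-coupled D1 HEK293 cells took up a no-wash calcium dye at room temperature. Compounds were added and monitored 180 s, and the response to EC80 dopamine was then recorded.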
# TRHR enhancer = TRH receptor (human) allosteric enhancement; P34981; TRHR cells, fluo-8 calcium fluorescence, EC20 TRH enhancement; enhancement, % at 2 µM; 360,000 compounds, 0.66% hits; in the data active means enhancement above about 30%; further: 0% is about no effect
#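 Enhancer read-out: after compound pinning and an initial kinetic agonist-mode read, an EC20 of TRH (10 nM final) was injected and fluo-8 calcium signal (Ex 480/Em 530) followed at 1 s/cycle for 100 cycles in TRHR-expressing cells.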
# D1 PAM = enhances dopamine response at the human D1 receptor; P21728; HEK293 TREx D1 cells, calcium flux, dopamine EC20 potentiation; potentiation, % at 10 µM; 360,000 compounds, 0.036% hits; in the data active means potentiation above about 30%; further: 0% is about no effect
# D1 agonist = agonists of human D1 dopamine receptor. 360,000 compounds, 1% hits. activation, % at 2 µM. AID 504660. P21728. HEK293 T-REx D1 cells, calcium flux, agonist mode; further: 0% is about no effect
#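 Tetracycline-induced HEK293 TREx D1 cells, force-coupled to calcium signalling, were dye-loaded with a no-wash calcium kit. Compound was pin-added after a 10 s baseline. Fluorescence was read kinetically at 1 cycle/s for 180 s, with calcium rises flagged as agonism.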
# Active calls of the source: *; · = not tested or not shown; ! = not confirmed by another sample. Unless noted, no stated cut-off is given here; in the data, active means activation above about 30%; inactive means the rest.
SMILES,TRHR ag,D1 antagonist,TRHR enhancer,D1 PAM,D1 agonist
CC(C)CCNCC(O)CON=C1c2ccccc2-c2ccccc21 (stereo not drawn),-0.6,8.1,4.6,3.9,49.6*
CCCCCCCCCCC[N+](C)(C)CC/C=C1/c2ccccc2Sc2ccc(Cl)cc21,2.5,-8.2,0.7,-8.8,48.0*
COc1ccc(CCN2CC(C(=O)Nc3ccc4c(c3)OCO4)CC2=O)cc1OC (stereo not drawn),-0.1,-4.0,-11.3,0.1,2.9
CC/C(=C(\c1ccccc1)c1ccc(OCCN(C)C)cc1)c1ccccc1,-0.6,31.7,-2.1,-5.3,87.0*!
CCN(CC)CCNC(=O)c1ccc2c(c1)NC(=O)C(CS(=O)(=O)Cc1ccc(F)cc1Cl)N2 (stereo not drawn),-0.2,2.1,-0.7,1.9,3.3
COCc1cc(C)nc(SCc2ccc(Cl)cc2)c1C#N,-0.6,-32.0*,2.8,-3.1,36.2*
CCc1ccc(NC(=O)C2CCN(c3nc(-c4ccc(OC)cc4)no3)CC2)cc1,0.1,-1.5,18.4,-1.1,-0.4
O=C(Nc1ccccc1)Nc1ccc(Cl)c([N+](=O)[O-])c1,1.5,-46.2*,-5.3,-9.7,31.9*
Cc1ccc(NS(=O)(=O)c2cc(C(=O)N3CCN(CCO)CC3)ccc2C)cc1,0.3,-24.4,9.9,7.9,-0.9
O=C(c1ccccc1)c1ccc(O)cc1O,19.9,-7.6,-3.5,-1.5,60.2*
CC[N+](C)(C)CC/C=C1/c2ccccc2Sc2ccc(Cl)cc21,-0.7,-16.9,3.5,-3.0,0.4
Nc1c(-c2nc(-c3ccncc3)no2)nnn1CC(=O)Nc1ccccc1,0.1,14.1,-2.3,-1.6,2.1
CC1CCCCN1C(=O)CSc1nc2ccccc2nc1Cc1ccc(Cl)cc1 (stereo not drawn),0.5,8.8,-2.9,-0.2,3.8
COc1cc2nc(NCCc3cccc(C)c3)n3nc(-c4ccccc4)nc3c2cc1OC,-0.3,-4.1,1.6,-3.2,1.2
Cc1ccccc1NC1=C(Cl)C(=O)N(C2CCCCC2)C1=O,3.0,10.3,-0.9,2.6,5.6
CCC(=O)N1CCc2cc(Br)cc(S(=O)(=O)N(CC)Cc3ccccc3)c21,-0.1,6.3,-0.8,1.4,12.4
Cc1ccc(-c2cn3c(=O)cc(C)[nH]c3n2)cc1,0.3,-40.0*,-0.4,-0.7,0.9
O=C(C[n+]1cccc(CNC(=O)c2ccc(OC(F)F)cc2)c1)Nc1ccc(SC(F)F)cc1,1.4,-9.9,0.3,-9.2,-0.3
COCCOc1ccc(C(F)(F)F)cc1NC(=O)COC(=O)c1c(C)noc1C,-1.1,24.8,33.8*,-3.6,2.6
CC(=O)c1c(N=CN(C)C)nc(C)nc1-c1ccccc1,-0.2,17.4,7.3,-3.4,0.1
COCc1cc(C)nc(SCC(=O)Nc2ccc3c(c2)OCCO3)c1C#N,-1.5,-30.7*,-5.5,-5.3,6.6
COc1ccc(CN2C(=O)C(C)Oc3ccccc32)cc1 (stereo not drawn),-0.9,-35.3*,-5.5,6.2,12.5
OC(CNCCc1ccc(Cl)cc1)COc1cc(Cl)ccc1Cl (stereo not drawn),1.6,-4.5,3.9,5.2,35.0*
COc1ccc(OC(=O)COc2ccc(Cl)cc2)cc1,0.6,-6.2,39.1*,-3.0,1.2
CCCCOc1ccccc1Cn1c(=O)oc2ccccc21,-0.4,4.2,-2.7,1.1,2.9
SMILES,TRHR ag,D1 antagonist,TRHR enhancer,D1 PAM,D1 agonist
c1ccc(Sc2ncnc3c2oc2ccccc23)cc1,-0.4,-35.1*,5.0,-4.7,0.6
O=C(O)c1ccc(CN2C(=O)CSC2=S)cc1,2.6,11.8,-5.3,-8.0,30.5*
CCn1nc(NC(=O)COC)c2cc3cccc(C)c3nc21,-0.8,-81.0*,1.2,-3.5,2.5
N#CCCn1c(=O)n(CCC#N)c2ccccc21,0.3,-38.3*,-5.6,-7.7,0.6
CCOc1ccc(N(C)S(=O)(=O)c2ccc3c(c2)C(C)(C)C(=O)N3C)cc1,-0.6,-35.5*,5.9,-2.8,1.9
Cc1cc(C)cc(OCc2ccc(C(=O)Nc3ccccc3F)o2)c1,0.3,5.7,-1.8,-6.2,9.4
c1ccc(-c2ccccc2OCCOCCN2CCCCC2)cc1,0.7,-47.0*,2.5,-10.9,24.1
COc1ccc(OC)c(NC(=O)NNC(=O)COc2ccc([N+](=O)[O-])cc2)c1,0.1,-49.1*,6.4,-4.7,-0.1
CCCc1ccc(C(C)NC(=S)NCc2ccc(F)cc2)cc1 (stereo not drawn),9.1,-1.2,-3.0,-4.9,79.5*
Cn1cc(CN2CCC(C(=O)Nc3cccc(-c4cccc(F)c4)c3)CC2)cn1,1.6,-14.6,2.5,-15.9,3.7
COc1cccc(-c2nc(CS(=O)(=O)CC(=O)NCCc3ccccc3)c(C)o2)c1,-0.4,3.0,-1.6,0.5,14.5
COC1=C/C(=C/c2c(N)n3nc(CC(=O)N4CCCC4)sc3nc2=O)C=CC1=O,13.6,12.3,-0.6,-3.2,15.7
O=[S+]([O-])(c1ccc(N2CCOCC2)nc1)N1CCN([S+](=O)([O-])c2c(F)cccc2F)CC1,1.4,-2.0,-1.8,1.4,3.9
Cc1cccc(-c2cc(C(=O)Nc3cccnc3)c3ccccc3n2)c1,0.6,-1.5,16.3,8.3,1.2
Cc1ccc(CN(Cc2ccco2)C(=O)c2ccccc2Cl)o1,-1.0,-0.7,-5.1,1.0,-0.8
CNS(=O)(=O)c1cn(CC(=O)Nc2ccc(C(C)=O)cc2)cc1S(=O)(=O)NC,0.5,-5.0,2.2,-0.8,0.8
CCCCNC(=O)C1c2ccccc2Oc2ccccc21,0.1,-1.3,-3.1,0.9,0.9
Cc1ccc(C)c(N2CCN(CCCNC(=O)Cn3c(-c4cccs4)cc4ccccc43)CC2)c1,-0.2,10.2,7.7,3.7,-1.9
CCc1cc2c(=O)oc(-c3ccccc3F)nc2s1,0.8,13.3,37.0*,-5.2,0.5
CN(CC(=O)Nc1ccccc1Cl)C(=O)Cn1cc(C(F)(F)F)ccc1=O,-0.3,-32.5*,-8.1,0.1,-1.6
CCCCCCOc1ccc(NC(=O)CC2C(=O)N(CC)C(=S)N2Cc2ccco2)cc1 (stereo not drawn),0.1,-40.3*,-6.0,-4.3,7.7
O=C(Nc1ccccc1)Nc1ccccc1,2.9,-32.6*,-0.5,-4.2,8.5

# Source: PubChem BioAssay (National Center for Advancing Translational Sciences (NCATS))
